Assay outcomes as filed in PubChem BioAssay.
Pf growth 96h – Primary qHTS for delayed death inhibitors of the malarial parasite plastid, 96 hour incubation; P. falciparum luciferase reporter growth, 96 h; Potency, µM (top dose mostly 28.7 µM), for inactives: at the top dose activity change, negative = inhibition, hits mostly inhibitors; actives 6.9% (n = 320,000); note: % is set by controls: 0 for no effect and ±100 for the full control effect
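Parasite growth measured via integrated firefly luciferase reporter in P. falciparum. Infected erythrocytes at 2% hematocrit, 0.05% parasitemia final were treated 96 hours at 37 C under 5% CO2, and luminescence was read.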
Sm TGR block – qHTS Assay for the Inhibitors of Schistosoma Mansoni Peroxiredoxins | Schistosoma mansoni thioredoxin glutathione reductase (TGR), Q962Y6 | purified TGR, DTNB reduction, TNB absorbance 405 nm | Potency, µM (doses to about 114 µM), inactives show top-dose activity change, negative = inhibition, usual class: inhibitors | actives 3% (n = 360,000); note: % is set by controls: 0 for no effect and ±100 for the full control effect; nearly all actives have a fitted effect of over 60% in size
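TGR 20 nM + NADPH 100 uM (dispensed conc.), cpd preinc 15 min RT; start with NADPH (500 uM addition) then DTNB (15 mM addition). Kinetic TNB absorbance, 405 nm filter. Four-parameter Hill fit across titration.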
Pf growth 48h – Primary qHTS for delayed death inhibitors of the malarial parasite plastid, 48 hour incubation; P. falciparum luciferase growth in erythrocytes, 48 h; Potency, µM (top dose mostly 28.7 µM), for the others: at the highest dose activity change, negative = inhibition, most hits filed as inhibitors; actives 5.9% (n = 310,000); note: % is set by controls: 0 for no effect and ±100 for the full control effect
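Read-out is firefly luciferase luminescence from an integrated reporter in P. falciparum, so falling signal marks reduced parasite growth. Infected erythrocytes were at 2% hematocrit and 0.1% parasitemia (final) in Albumax-supplemented RPMI 1640.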
NS1 function inh – qHTS Assay for Inhibitors of Influenza NS1 Protein Function | Potency, µM (titrated, usually from 46.1 µM), without a hit: at the top dose activity, positive = more growth | actives 0.4% (n = 270,000) | AID 2326, 2010; calls by dose curve; note: actives are rising curves; nearly all actives have a fitted effect of over 50% in size
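A cell-based growth assay was used: compounds that relieve NS1-induced slow growth of budding yeast raise OD600. Assay medium was yeast nitrogen base with ammonium sulphate and -URA supplement, pH 6.0, with 2% galactose.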
AMA1 RON2 block – qHTS for Inhibitors of AMA1-RON; Towards Development of Antimalarial Drug Lead: Primary Screen; Plasmodium falciparum AMA1 (3D7) - RON2 peptide interaction; AlphaScreen AMA1-biotinylated RON2 peptide binding; Potency, µM (series often up to 58.2 µM), for inactives: top-dose activity change, negative = inhibition, usual class: inhibitors; actives 0.2% (n = 360,000); AID 720542, 2013;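 note: 0% = vehicle wells and -100% = peptide control; nearly all actives have a fitted effect of over 45% in size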
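AMA1 (3D7) with his tag at 25 nM final met compounds first, then biotinylated RON2 peptide at 25 nM; detection used donor plus acceptor beads, 10 µg/mL apiece, read by AlphaScreen after 30 min at room temperature.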
The depositor's hits bear a star; i = inactive; u = inconclusive; x = no result given. Compounds with a hit are over-represented: about 11% of the library has one in this group of screens. Unless noted, calls come from the whole dose curve; as a rule, active = well fitted curve in the direction sought with a large enough effect; inconclusive = small, poorly fitted or top-dose-only effect, or another doubt; inactive = no such curve, though single readings can be large; an effect the other way counts as inactive or inconclusive. Potency is the fitted concentration of half-maximal effect.

SMILES	Pf growth 96h	Sm TGR block	Pf growth 48h	NS1 function inh	AMA1 RON2 block
O=C(CSc1nnc(-c2ccncc2)n1Cc1ccco1)OC1CCCCC1	x	39.8µM*	-3.1%	-1.3%	-0.7%
CC(C)C[C@@H]1COc2cccc(N3CCSCC3)c2S(=O)(=O)N1	x	x	x	x	0.7%
CCN(c1ccccc1)S(=O)(=O)c1ccc(Cl)c(NC(=O)CSc2nncn2C)c1	8.28µM*	-5.3%	u	-6.5%	4.0%
Cc1ccsc1/C=N/NC(=O)c1sccc1C	107.5%	0.5%	67.9%	-11.6%	-4.7%
O=S(=O)(Cc1ccc(Cl)cc1)N1CCN(Cc2ccccc2)CC1	u	-14.1%	38.9%	0.0%	-2.8%
Cc1ccc(NC(=S)N=Nc2c(O)n(C)c3ccc(S(=O)(=O)N4CCOCC4)cc23)cc1	u	2.9%	2.62µM*	u	15.9%
Cc1cc2c(NC(=O)Nc3ccc(C(F)(F)F)cc3)cccc2nn1	9.28µM*	-28.5%	10.4µM*	3.4%	-3.3%
COc1ccc(CNC(=O)c2ccc3c(c2)N(C)C(=O)CS3=O)cc1 (stereo not given)	15.5%	8.8%	x	14.1µM*	2.2%
CCCCN1C(=O)C(CC(=O)NCCCCc2ccccc2)CC(C(=O)N2CCCCCC2)=C1C (stereo not given)	x	x	x	x	-2.4%
Cc1cc(-c2c(C)[nH]n(-c3ccc(Cl)cc3)c2=O)n(-c2ccc(Cl)cc2)n1	1.04µM*	-22.4%	u	11.7%	-20.4%
CC(=O)N1N=C(c2ccc3nccnc3c2)CC1c1ccccc1 (stereo not given)	-8.2%	-40.3%	-11.4%	7.0%	0.8%
COc1ccc(C(NC(=O)N2CC(C)OC(C)C2)C(Cl)(Cl)Cl)cc1F (stereo not given)	3.29µM*	-4.7%	13.1µM*	-4.7%	-1.4%
N#Cc1ccccc1OCC(=O)Nc1cccc(S(=O)(=O)N2CCCC2)c1	u	-5.0%	u	x	8.6%
Fc1ccc(CSc2ccc3nnc(-c4ccccn4)n3n2)cc1	3.29µM*	4.4%	3.7µM*	x	9.4%
CC(C)(C)NC(=O)C1CC(=O)N(CCc2ccc(F)cc2)C1 (stereo not given)	-14.3%	4.6%	12.4%	-17.8%	-22.8%
OCCNc1nc(Nc2ccccc2)nc(Nc2ccccc2)n1	25.6%	0.5%	-4.5%	1.3%	-1.5%
CC(C)Nc1nc(NC(C)C)nc(C(N)=O)n1	x	-3.5%	5.5%	-2.4%	1.0%
O=C1C=C(O)C(n2cncn2)C(c2ccc(F)cc2)C1 (stereo not given)	-7.1%	-0.3%	i	x	11.8%
CC1(C)CC(=O)C(C=NCCc2ccc(O)cc2)=C(O)C1	5.22µM*	3.0%	-13.9%	12.6%	0.3%
CC(C)(C)c1cc(NCCCn2ccnc2)n2ncc(-c3ccc(Cl)cc3)c2n1	u	-5.2%	u	-39.4%	51.6%
Cc1ccc(C)c(N2CCN(C(=O)Cn3cnc4nc5c(cc4c3=O)CCCC5)CC2)c1	x	5.2%	x	x	x
COc1ccc(-c2nc(CS(=O)CC(=O)NC(C)CCc3ccccc3)c(C)o2)cc1OC (stereo not given)	-17.8%	31.6µM*	-13.0%	-6.5%	-9.5%
S=C(Nc1ccc(Cl)c(Cl)c1)NC1CCN(Cc2ccccc2)CC1	u	-9.7%	4.15µM*	-7.7%	-8.4%
COc1cccc(C(C(=O)NC2CCCCC2)N(C(=O)c2cccs2)c2ccc3c(c2)OCO3)c1 (stereo not given)	-100.9%	7.0%	10.4µM*	-2.1%	9.2%
CCOC(=O)c1c[nH]c2c(Cl)c(Cl)ccc2c1=O	-33.6%	-3.0%	-1.1%	2.3%	0.7%
Fc1ccc(/C=N/N2CCN(Cc3ccccc3)CC2)cc1	9.28µM*	4.2%	19.1%	8.2%	u
Cc1ccnn1CCC(=O)N1CCCC(Nc2ccc(C(C)C)cc2)C1 (stereo not given)	x	x	x	x	-7.1%
